{"source": "paper PMC11062922", "about": "(Nature Chemical Biology, 2023)", "set-up_in_all_cases": "species or system human, MV4-11 + K-562 + COLO205 + SK-N-BE2 + OVCAR-8", "key": {"ADRBK1": {"test_system": "ADRBK1", "conditions": "read-out: apparent Kd; compound concentrations:100 nM and 1000 nM (sheet 'Samples'); n = 1"}, "AKT2": {"test_system": "AKT2", "conditions": "read-out: apparent Kd; compound concentrations:100 nM and 1000 nM (sheet 'Samples'); n = 1"}, "EIF2AK1": {"test_system": "EIF2AK1", "conditions": "read-out: apparent Kd; compound concentrations:100 nM and 1000 nM (sheet 'Samples'); n = 1"}, "GSK3A": {"test_system": "GSK3A", "conditions": "read-out: apparent Kd; compound concentrations:100 nM and 1000 nM (sheet 'Samples'); n = 1"}, "GSK3B": {"test_system": "GSK3B", "conditions": "read-out: apparent Kd; compound concentrations:100 nM and 1000 nM (sheet 'Samples'); n = 1"}, "PIM2": {"test_system": "PIM2", "conditions": "read-out: apparent Kd; compound concentrations:100 nM and 1000 nM (sheet 'Samples'); n = 1"}, "PRKAG1": {"test_system": "PRKAG1", "conditions": "read-out: apparent Kd; compound concentrations:100 nM and 1000 nM (sheet 'Samples'); n = 1"}, "TAOK1": {"test_system": "TAOK1", "conditions": "read-out: apparent Kd; compound concentrations:100 nM and 1000 nM (sheet 'Samples'); n = 1"}, "ADK": {"test_system": "ADK", "conditions": "read-out: apparent Kd; compound concentrations: 100 nM and 1000 nM (sheet 'Samples'), CATDS: 3.8521875066841203E-2; n = 1"}, "COX5A": {"test_system": "COX5A", "conditions": "read-out: apparent Kd; compound concentrations: 100 nM and 1000 nM (sheet 'Samples'), CATDS: 3.6331945852285497E-2; n = 1"}, "CSNK1A1": {"test_system": "CSNK1A1", "conditions": "read-out: apparent Kd; compound concentrations: 100 nM and 1000 nM (sheet 'Samples'), CATDS: 6.6366617124681102E-2; n = 1"}, "CSNK1D": {"test_system": "CSNK1D", "conditions": "read-out: apparent Kd; compound concentrations: 100 nM and 1000 nM (sheet 'Samples'), CATDS: 0.21669980545697101; n = 1"}, "CSNK1E": {"test_system": "CSNK1E", "conditions": "read-out: apparent Kd; compound concentrations: 100 nM and 1000 nM (sheet 'Samples'), CATDS: 0.13524385654208201; n = 1"}, "CSNK1G1": {"test_system": "CSNK1G1", "conditions": "read-out: apparent Kd; compound concentrations: 100 nM and 1000 nM (sheet 'Samples'), CATDS: 3.36950722911461E-2; n = 1"}, "CSNK1G3": {"test_system": "CSNK1G3", "conditions": "read-out: apparent Kd; compound concentrations: 100 nM and 1000 nM (sheet 'Samples'), CATDS: 3.7890071369445298E-2; n = 1"}, "DJA1": {"test_system": "T1, DJA1", "T1 construct": "gene DNAJA1", "conditions": "read-out: apparent Kd; compound concentrations: 100 nM and 1000 nM (sheet 'Samples'), CATDS: 3.3060215115758199E-2; n = 1"}, "MAP4K5": {"test_system": "MAP4K5", "conditions": "read-out: apparent Kd; compound concentrations: 100 nM and 1000 nM (sheet 'Samples'), CATDS: 3.4056635134305298E-2; n = 1"}, "MAPK10": {"test_system": "MAPK10", "conditions": "read-out: apparent Kd; compound concentrations: 100 nM and 1000 nM (sheet 'Samples'), CATDS: 4.2468368704664097E-2; n = 1"}, "MAPK11": {"test_system": "MAPK11", "conditions": "read-out: apparent Kd; compound concentrations: 100 nM and 1000 nM (sheet 'Samples'), CATDS: 0.108415283939704; n = 1"}, "MAPK14": {"test_system": "MAPK14", "conditions": "read-out: apparent Kd; compound concentrations: 100 nM and 1000 nM (sheet 'Samples'), CATDS: 0.505182268244599; n = 1"}, "MAPK9": {"test_system": "MAPK9", "conditions": "read-out: apparent Kd; compound concentrations: 100 nM and 1000 nM (sheet 'Samples'), CATDS: 5.19093996737921E-2; n = 1"}, "MAPKAPK2": {"test_system": "MAPKAPK2", "conditions": "read-out: apparent Kd; compound concentrations: 100 nM and 1000 nM (sheet 'Samples'), CATDS: 0.16433458855485; n = 1"}, "NLK": {"test_system": "NLK", "conditions": "read-out: apparent Kd; compound concentrations: 100 nM and 1000 nM (sheet 'Samples'), CATDS: 5.68204402660955E-2; n = 1"}, "PKN3": {"test_system": "PKN3", "conditions": "read-out: apparent Kd; compound concentrations: 100 nM and 1000 nM (sheet 'Samples'), CATDS: 3.0507466694278802E-2; n = 1"}, "PRKCA": {"test_system": "PRKCA", "conditions": "read-out: apparent Kd; compound concentrations: 100 nM and 1000 nM (sheet 'Samples'), CATDS: 4.1145920495800903E-2; n = 1"}, "PRKCB": {"test_system": "PRKCB", "conditions": "read-out: apparent Kd; compound concentrations: 100 nM and 1000 nM (sheet 'Samples'), CATDS: 3.4087347473579097E-2; n = 1"}, "PRKD2": {"test_system": "PRKD2", "conditions": "read-out: apparent Kd; compound concentrations: 100 nM and 1000 nM (sheet 'Samples'), CATDS: 3.50594175571005E-2; n = 1"}, "PRKD3": {"test_system": "PRKD3", "conditions": "read-out: apparent Kd; compound concentrations: 100 nM and 1000 nM (sheet 'Samples'), CATDS: 3.1320583757310602E-2; n = 1"}, "RIPK2": {"test_system": "RIPK2", "conditions": "read-out: apparent Kd; compound concentrations: 100 nM and 1000 nM (sheet 'Samples'), CATDS: 4.9528140659543501E-2; n = 1"}}, "data": [{"smiles": "O=C(Nc1n[nH]c2nc(-c3ccc(O)cc3)c(Br)cc12)C1CC1", "note": "[SB-725317]", "values": [{"measurement": "potency estimated from few doses", "setting": "ADRBK1", "result": 1950, "unit": "nM"}, {"measurement": "potency estimated from few doses", "setting": "AKT2", "result": 2420, "unit": "nM"}, {"measurement": "potency estimated from few doses", "setting": "EIF2AK1", "result": 517, "unit": "nM"}, {"measurement": "potency estimated from few doses", "setting": "GSK3A", "result": 12.9, "unit": "nM"}, {"measurement": "potency estimated from few doses", "setting": "GSK3B", "result": 43.1, "unit": "nM"}, {"measurement": "potency estimated from few doses", "setting": "PIM2", "result": 768, "unit": "nM"}, {"measurement": "potency estimated from few doses", "setting": "PRKAG1", "result": 1610, "unit": "nM"}, {"measurement": "potency estimated from few doses", "setting": "TAOK1", "result": 1840, "unit": "nM"}]}, {"smiles": "Cl.Cl.Cl.Fc1ccc(-c2ncn(C3CCNCC3)c2-c2ccnc(Nc3ccccc3)n2)cc1.Fc1ccc(-c2ncn(C3CCNCC3)c2-c2ccnc(Nc3ccccc3)n2)cc1", "note": "[SB-238039-R]", "values": [{"measurement": "potency estimated from few doses", "setting": "ADK", "result": 704, "unit": "nM"}, {"measurement": "potency estimated from few doses", "setting": "COX5A", "result": 873, "unit": "nM"}, {"measurement": "potency estimated from few doses", "setting": "CSNK1A1", "result": 131, "unit": "nM"}, {"measurement": "potency estimated from few doses", "setting": "CSNK1D", "result": 6.61, "unit": "nM"}, {"measurement": "potency estimated from few doses", "setting": "CSNK1E", "result": 18.5, "unit": "nM"}, {"measurement": "potency estimated from few doses", "setting": "CSNK1G1", "result": 1180, "unit": "nM"}, {"measurement": "potency estimated from few doses", "setting": "CSNK1G3", "result": 747, "unit": "nM"}, {"measurement": "potency estimated from few doses", "setting": "DJA1", "result": 1290, "unit": "nM"}, {"measurement": "potency estimated from few doses", "setting": "MAP4K5", "result": 1130, "unit": "nM"}, {"measurement": "potency estimated from few doses", "setting": "MAPK10", "result": 504, "unit": "nM"}, {"measurement": "potency estimated from few doses", "setting": "MAPK11", "result": 32.7, "unit": "nM"}, {"measurement": "potency estimated from few doses", "setting": "MAPK14", "result": 1.59, "unit": "nM"}, {"measurement": "potency estimated from few doses", "setting": "MAPK9", "result": 270, "unit": "nM"}, {"measurement": "potency estimated from few doses", "setting": "MAPKAPK2", "result": 11.8, "unit": "nM"}, {"measurement": "potency estimated from few doses", "setting": "NLK", "result": 206, "unit": "nM"}, {"measurement": "potency estimated from few doses", "setting": "PKN3", "result": 1900, "unit": "nM"}, {"measurement": "potency estimated from few doses", "setting": "PRKCA", "result": 560, "unit": "nM"}, {"measurement": "potency estimated from few doses", "setting": "PRKCB", "result": 1130, "unit": "nM"}, {"measurement": "potency estimated from few doses", "setting": "PRKD2", "result": 1000, "unit": "nM"}, {"measurement": "potency estimated from few doses", "setting": "PRKD3", "result": 1660, "unit": "nM"}, {"measurement": "potency estimated from few doses", "setting": "RIPK2", "result": 311, "unit": "nM"}]}]}
